PAX8 reporter – PAX8 transcriptional activity inhibition; RMG-I TPO-luciferase reporter, SteadyGlo, 24 h; inhibition, % at 12.6 µM; 360,000 compounds, 1.2% hits; AID 652154;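 active = mean replicate inhibition at least 60% with every replicate also reaching 60%; inconclusive = only one of the two criteria is met; inactive = mean below 60% and not all replicates reaching 60%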;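 also: luciferase light reporting Pax8 driven TPO promoter activity; plate controls were median of neutral control wells for no effect and mitoxantrone controls for full effect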
Peg3 promoter – inhibitors of Peg3 promoter | HeLa PEG-Prom luciferase reporter, luminescence, overnight | AID 588405 | 360,000 compounds, 1.7% hits | inhibition, % at 20 µM;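 active = inhibition of at least 50% at 20 µM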
Shn3 inh set2 – reduces Shn3 3'UTR luciferase signal in osteoblasts; Clone20 osteoblast Shn3 3'UTR firefly luciferase, 24 h; inhibition, % at 12.5 µM; 360,000 compounds, 0.52% hits; AID 588674;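 active = mean inhibition of at least 75% with every replicate also reaching 75%; inconclusive = mean inhibition at least 75% but some replicate below; inactive = mean inhibition below 75%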;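 also: 0% = median of neutral control wells and 100% = pilot-screen positive control compound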
TRPM1 prom inh – inhibitors of MITF-driven TRPM1 promoter in melanoma cells; AID 488899; inhibition, % at 12.5 µM; SK-MEL-5 TRPM1 promoter luciferase, 24 h; 330,000 compounds, 0.83% hits;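 active = mean inhibition across replicates of 60% or more, whatever share of single replicates reaches that level; inconclusive = some that reach 60%, reason not given; inactive = mean inhibition across replicates below 60%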
EWS-Fli inh – EWS/Fli transcriptional activity inhibition; inhibition, % at 12.6 µM; A673 NR0B1-luciferase reporter, viability-normalised; 350,000 compounds, 0.67% hits; AID 651661;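 active = mean inhibition of at least 50% after viability correction, with every replicate also passing that limit; inconclusive = mean reaches 50% but only one of two replicates passes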;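 also: firefly luciferase signal divided by Alamar Blue viability fluorescence both relative to DMSO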
ABHD5-PLIN5 inh – ABHD5-PLIN5 protein interaction inhibition; 360,000 compounds, 0.78% hits; AID 602281; Split G. princeps luciferase complementation, luminescence, 4 h; Q00G26+Q8WTS1; inhibition, % at 4 µM;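 active = inhibition above the mean inhibition across every tested compound plus 3 SD, cut at about 22% in these data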;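 also: 0% = DMSO only wells and the 100% control is not disclosed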
Target sequence (Q00G26 whole entry, looked up): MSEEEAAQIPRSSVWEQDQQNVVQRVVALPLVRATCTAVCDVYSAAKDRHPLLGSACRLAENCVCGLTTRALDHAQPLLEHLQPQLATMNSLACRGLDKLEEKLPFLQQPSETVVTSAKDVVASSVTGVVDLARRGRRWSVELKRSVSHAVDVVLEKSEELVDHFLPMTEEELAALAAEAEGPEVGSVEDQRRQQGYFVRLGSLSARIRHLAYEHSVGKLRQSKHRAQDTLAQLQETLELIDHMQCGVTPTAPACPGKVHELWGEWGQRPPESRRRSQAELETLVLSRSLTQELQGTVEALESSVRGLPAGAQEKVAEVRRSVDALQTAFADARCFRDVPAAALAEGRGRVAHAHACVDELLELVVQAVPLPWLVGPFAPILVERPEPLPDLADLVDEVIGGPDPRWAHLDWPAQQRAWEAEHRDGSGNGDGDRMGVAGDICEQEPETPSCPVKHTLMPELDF
Target sequence (Q8WTS1 whole entry, looked up): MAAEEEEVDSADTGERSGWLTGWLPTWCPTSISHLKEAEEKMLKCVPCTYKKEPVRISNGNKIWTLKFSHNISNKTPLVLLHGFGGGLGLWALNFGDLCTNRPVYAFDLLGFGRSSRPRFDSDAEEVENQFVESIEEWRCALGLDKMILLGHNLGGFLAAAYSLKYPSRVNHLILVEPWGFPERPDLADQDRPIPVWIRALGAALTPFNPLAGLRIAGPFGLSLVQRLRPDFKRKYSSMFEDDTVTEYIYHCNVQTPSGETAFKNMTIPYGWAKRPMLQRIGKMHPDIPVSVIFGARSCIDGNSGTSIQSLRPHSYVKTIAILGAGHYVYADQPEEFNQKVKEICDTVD
An asterisk follows results filed as active; ? = inconclusive; · = no result given. A selection: hits, their analogues and other compounds. The true share with any hit is near 3%.

SMILES	PAX8 reporter	Peg3 promoter	Shn3 inh set2	TRPM1 prom inh	EWS-Fli inh	ABHD5-PLIN5 inh
C[C@@H]1CCCCO[C@H](CN(C)Cc2ccc3c(c2)OCO3)[C@H](C)CN([C@@H](C)CO)C(=O)c2cc(NS(=O)(=O)c3ccccc3)ccc2O1	5	·	·	·	7	·
CC(C)(C)C(=O)Cn1ncc(Br)c(Br)c1=O	32	97*	89*	93*	28	-2
COc1ccc(-c2cc3nc4n(c(=O)c3s2)CCCCC4)cc1	-126	-214	-10	-57	-29	3
O=C(c1cnccn1)N1CC(=O)N2[C@@H](CO)[C@H](c3ccc(C#CC4CC4)cc3)[C@@H]2C1	·	·	·	·	-2	·
Cn1cccc1C(=O)NC(=O)COC(=O)c1ccc(S(C)(=O)=O)c([N+](=O)[O-])c1	·	102*	98*	86*	·	12
C[C@@H]1CN([C@H](C)CO)C(=O)c2cc(C3=CCCC3)cnc2O[C@H]1CN(C)C(=O)C1CCOCC1	-11	·	·	·	8	·
CCCCCCCn1c2c(c(=N)c3ccccc31)CCC2	100*	34	97*	86*	58*	7
CN1C(=O)c2cc(NC(=O)c3ccc(F)cc3)ccc2OC[C@H]2O[C@@H](CC(=O)N3CCOCC3)CC[C@H]21	-4	·	·	·	-5	·
CC(=O)CC1OC(=O)C(Br)=C1NCc1ccccc1 (stereo not drawn)	·	104*	10	-21	·	16
CCn1cc(S(=O)(=O)c2ccccc2)c(=O)c2cc(F)c(N3CCN(C)CC3)cc21	-9	4	-18	5	-4	2
CC(=O)N(C)C[C@@H]1[C@@H](c2ccc(C#Cc3ccccn3)cc2)[C@@H](CO)N1C(C)=O	·	·	·	·	-5	·
O=C(CN1C(=O)/C(=C\c2cccc(Cl)c2)Sc2ccccc21)NCCCN1CCOCC1	2	-5	-18	2	1	14
CN(CC(=O)Nc1ccccc1Cl)C(=O)COC(=O)c1nc(Cl)c(Cl)c(Cl)c1Cl	-6	105*	3	74*	23	1
Clc1ccc2nc(-c3ccco3)c(Cc3ccsc3)n2c1	30	-4	-18	·	12	49*
Cn1nnnc1Sc1ncnc2scc(-c3ccc([N+](=O)[O-])cc3)c12	108*	102*	81	98*	19	9
C[C@@H]1CN([C@@H](C)CO)C(=O)Cc2cc(NC(=O)Nc3ccc(C(F)(F)F)cc3)ccc2O[C@H]1CN(C)Cc1ccccc1	68*	·	·	·	14	·
C[C@H]1CN([C@@H](C)CO)C(=O)c2c(c3ccccc3n2C)-c2ccccc2CO[C@@H]1CN(C)S(=O)(=O)c1cccc(F)c1	102*	·	·	·	15	·
COc1ccccc1/C=C/C=C1\Oc2c(ccc(O)c2CN2CCN(CCO)CC2)C1=O	2	-33	-23	-22	-4	21
CCCNC(=O)[C@@H]1[C@@H](CO)[C@@H]2Cn3c(cccc3=O)[C@@H]2N1C(=O)C1CCC1	·	·	·	·	7	·
COCC(=O)N1C[C@H](C)[C@H](OC)CN(C)C(=O)c2ccc(NC(=O)Nc3cccc(F)c3)cc2OC[C@@H]1C	·	·	·	·	56*	·
C[C@@H]1CN([C@@H](C)CO)C(=O)Cc2cc(NC(=O)Nc3ccccc3)ccc2O[C@H]1CN(C)C(=O)Nc1ccccc1	12	·	·	·	-9	·
O=C(NC(Nc1nc2ccc([N+](=O)[O-])cc2s1)(C(F)(F)F)C(F)(F)F)c1cccnc1	93*	12	83	78*	4	6
CN1CCN(c2ccc(S(=O)(=O)N3CCCCC3)cc2NC(=O)/C=C/c2ccc(Cl)c([N+](=O)[O-])c2)CC1	88*	104*	4	10	15	7
C[C@H](CO)N1C[C@H](C)[C@H](CN(C)C(=O)Nc2ccc(F)cc2)Oc2ccc(N(C)C)cc2C1=O	8	·	·	·	2	·
CC(=O)CSc1nnc(-c2ccco2)n1-c1ccccc1	11	0	-21	·	6	3
CC(=O)Nc1ccc(S(=O)(=O)NC2=C(N3CCN(C)CC3)C(=O)c3ccccc3C2=O)cc1	16	-15	14	83*	3	-5
